A selection: hits, their analogues and other compounds. The true share with any hit is near 2.6%.
eIF4H inh: inhibitors of RNA binding by human eIF4H; 290,000 compounds, 0.94% hits; eIF4H fluorescence polarization binding assay; inhibition, % at 35 µM; Q15056;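 note: calls also rest on retests at 20 µM and on dose response follow-up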
PABP1 MLLE inh: inhibitors of microRNA-mediated deadenylation, human PABP1 MLLE binding. GST-MLLE / FITC-PAM2 fluorescence polarization. inhibition, % at 20 µM. 360,000 compounds, 0.36% hits. AID 588489; in the data active = inhibition above about 35%, passing the limit was not always enough;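 note: plate controls were DMSO wells with GST-MLLE for no effect and wells lacking GST-MLLE protein for full effect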
PHOSPHO1 block: inhibitors of human PHOSPHO1 phosphatase | Q8TCT1 | recombinant PHOSPHO1, absorbance phosphatase assay | inhibition, % at 13.3 µM | 290,000 compounds, 1.1% hits; in the data active = inhibition above about 60%
A3A deaminase: inhibitors of human APOBEC3A DNA deaminase; 330,000 compounds, 0.41% hits; P31941; recombinant A3A, FAM/TAMRA ssDNA deamination fluorescence; inhibition, % at 20 µM;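 active = at least 40% inhibition at 20 µM here, with at most 30% in a related deaminase screen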;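 note: plate controls were A3A with DMSO for no effect and wells lacking A3A enzyme for full effect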
APOBEC3G inh: inhibitors of human APOBEC3G DNA deaminase; Q9HC16; recombinant A3G, ssDNA deamination FAM/TAMRA fluorescence; inhibition, % at 20 µM; 330,000 compounds, 0.28% hits;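 active = inhibition of at least 40% at 20 µM, with no more than 30% in the related APOBEC3A deaminase screen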;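 note: plate controls were DMSO wells with A3G for no effect and wells lacking A3G enzyme for full effect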
Target sequence (Q9HC16 whole entry, looked up): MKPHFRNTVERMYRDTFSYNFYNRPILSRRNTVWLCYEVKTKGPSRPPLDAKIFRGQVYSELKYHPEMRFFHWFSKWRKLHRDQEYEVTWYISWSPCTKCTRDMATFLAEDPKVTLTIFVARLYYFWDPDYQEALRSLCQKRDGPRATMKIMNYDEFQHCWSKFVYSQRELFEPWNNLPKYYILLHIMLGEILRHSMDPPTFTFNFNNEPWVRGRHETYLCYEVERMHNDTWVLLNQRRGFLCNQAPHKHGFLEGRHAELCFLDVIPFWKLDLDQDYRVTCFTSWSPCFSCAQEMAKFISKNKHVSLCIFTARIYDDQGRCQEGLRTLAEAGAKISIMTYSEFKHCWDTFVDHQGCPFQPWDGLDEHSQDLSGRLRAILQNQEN
PABP polyA inh: blocks human PABP binding to poly(A) RNA; 290,000 compounds, 1% hits; P11940; AID 2014; calls only at 35 µM; fluorescence polarization;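 note: calls also rest on retests at 20 µM and on dose response follow-up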
* marks the source's active call; other numbers are inactive results; i = inactive; nt = no result given; + = active, no number. Unless noted, the rule behind the calls is not given here.

SMILES | eIF4H inh | PABP1 MLLE inh | PHOSPHO1 block | A3A deaminase | APOBEC3G inh | PABP polyA inh
N#CCCn1cc(C=C(C#N)C#N)c(-c2ccc(Cl)cc2)n1 | -8 | 27 | 60* | -2 | -6 | i
Cc1ccc(-c2nc3s/c(=C\c4ccco4)c(=O)n3n2)cc1 | 82* | -33 | 95* | 40 | 15 | +
N#CC1=C(N)n2c(s/c(=C\c3cccs3)c2=O)=C(C#N)C1c1cccs1 (stereo unspecified) | 60 | -23 | -6 | 0 | -7 | i
O=C(NCCCN1CCC(Cc2ccccc2)CC1)c1ccc(CS(=O)c2ccccc2Cl)o1 (stereo unspecified) | nt | -1 | nt | nt | nt | nt
Cc1nnc(NC(=O)CCSc2ccc(Cl)cc2)s1 | -4 | -10 | 60* | -1 | -5 | i
CSc1ccc(/C=N/n2c(Cc3ccc(Br)cc3)n[nH]c2=S)cc1 | 10 | -93 | -50 | -1 | -7 | i
O=C1CC(c2ccc3c(c2)OCO3)Sc2nc3ccccc3n21 (stereo unspecified) | -2 | -80 | 97* | -6 | -10 | i
Cc1ccc(C23CC4CC(CC(CN)(C4)C2)C3)cc1 | -1 | 10 | 60* | nt | nt | i
CCCN(C)C[C@@H]1OCc2cnnn2CCCC(=O)N([C@H](C)CO)C[C@H]1C | nt | 1 | nt | nt | nt | nt
CCN(CC(=O)Nc1ccc(NC(C)=O)cc1)C(=O)CN1C(=O)NC2(CCCC2)C1=O | nt | -21 | nt | 8 | -5 | nt
CCN(CC(=O)Nc1ccc(NC(C)=O)cc1)C(=O)/C=C/c1ccccc1 | nt | -12 | nt | -1 | -10 | nt
CCCCC1(C(=O)OCC)CC(CN2CCOCC2)OC1=O (stereo unspecified) | + | -7 | -30 | 5 | -1 | +
O=C(O)c1ccc(-n2c(-c3cc(-c4ccco4)[nH]n3)n[nH]c2=S)cc1 | 87* | 1 | -23 | 81 | 61 | +
CCOC(=O)C1=C(N)n2c(s/c(=C/c3ccco3)c2=O)=C(C(=O)OC)C1c1ccco1 (stereo unspecified) | 83* | 3 | -22 | nt | nt | +
Cc1ccc(S(=O)(=O)NCCOc2nc(N(C)C)nc(N(C)C)n2)cc1 | -6 | 1 | -10 | -2 | -1 | i
COc1ccc(S(=O)(=O)N2CCC(N3CCN(c4ccccc4)CC3)CC2)cc1 | -5 | nt | 46 | -2 | -7 | i
Cn1c(SCC(=O)Nc2cc(=O)n(C)c(=O)n2C)nnc1C12CC3CC(CC(C3)C1)C2 | -5 | nt | 61* | nt | nt | i
N#CCCN(CCC#N)S(=O)(=O)c1ccc(C(=O)Nc2nnc(C3=COCCO3)o2)cc1 | 82* | 1 | 16 | -5 | -8 | +
COc1ccc(-n2c(-c3ccc(C)cc3)n[nH]c2=S)cc1 | 4 | -6 | -1 | -4 | 27 | i
O=C(NC(=S)NNS(=O)(=O)c1ccc(Cl)cc1)c1cccnc1 | 18 | 40* | 37 | 0 | -5 | i
Cc1cc(O)c(/C=N/Nc2cccc(Cl)c2)c(=O)o1 | 0 | -7 | 101* | -3 | 25 | i
N=c1c(S(=O)(=O)c2ccccc2)cc2c(=O)n3ccccc3nc2n1Cc1ccco1 | 95* | -13 | 34 | 25 | 28 | +
COc1ccc(CP(=O)(c2ccccc2)c2ccccc2)cc1 | -1 | 1 | -3 | -5 | -4 | i
Cc1cccc(N2CCN(Cc3nc(CC4CC4)no3)CC2)n1 | 6 | 1 | 60* | -2 | -7 | i
CCCCCCn1c(SCC(C)C)nc2c1c(=O)[nH]c(=O)n2C | -3 | -3 | 18 | 2 | 9 | i
SMILES | eIF4H inh | PABP1 MLLE inh | PHOSPHO1 block | A3A deaminase | APOBEC3G inh | PABP polyA inh
COC(=O)\C(C(C)=O)=C(/C=C/C=C/C=C/N(C)C)N(C)C | 90* | 3 | 28 | 86 | 75 | +
O=C(O)C1Cc2ccccc2CN1S(=O)(=O)/C=C/c1ccccc1 (stereo unspecified) | -4 | 7 | -14 | -3 | -8 | i
O=C1CC(c2ccccc2)CC(=O)C1CS(=O)(=O)c1ccccc1 (stereo unspecified) | -2 | 17 | 12 | -1 | -2 | i
COC(=O)[C@]1(C)CCC[C@@]2(C)C3CC[C@@]4(C)C[C@]3(CCC21)CC4=NO (stereo partly specified) | nt | -3 | nt | -4 | -12 | nt
O=C(/C(=N\Nc1ccccc1)Sc1nnnn1-c1ccccc1)c1ccccc1 | -13 | 18 | -9 | -6 | -10 | i
COc1nc(NCCc2ccc(OC)c(OC)c2)nc(Nc2ccccc2)n1 | -3 | -9 | 62* | -2 | -6 | i
Cn1c(=O)n(C)c2cc([N+](=O)[O-])c(N3CCN(C(=O)c4cccc(F)c4)CC3)cc21 | 7 | 22 | 44 | -2 | -11 | i
